Results reported in ChEMBL document CHEMBL3988442, “University of Dundee, Small-Polar-MMV Screening Library” (2021).
For some of these results: Measured potencies and affinities stand elsewhere.

Experiments:
Parameters in all cases: scale not given: direction of the effect not stated beside the values
[1] = biological target: Protein translocase subunit SecA (Escherichia coli (strain K12)) (UniProt P10408); test: Assay to Identify E. coli SecA ATPase Inhibitors; type: functional; conditions: 30 µM
Protein translocase subunit SecA (Escherichia coli (strain K12)), sequence (P10408 whole entry): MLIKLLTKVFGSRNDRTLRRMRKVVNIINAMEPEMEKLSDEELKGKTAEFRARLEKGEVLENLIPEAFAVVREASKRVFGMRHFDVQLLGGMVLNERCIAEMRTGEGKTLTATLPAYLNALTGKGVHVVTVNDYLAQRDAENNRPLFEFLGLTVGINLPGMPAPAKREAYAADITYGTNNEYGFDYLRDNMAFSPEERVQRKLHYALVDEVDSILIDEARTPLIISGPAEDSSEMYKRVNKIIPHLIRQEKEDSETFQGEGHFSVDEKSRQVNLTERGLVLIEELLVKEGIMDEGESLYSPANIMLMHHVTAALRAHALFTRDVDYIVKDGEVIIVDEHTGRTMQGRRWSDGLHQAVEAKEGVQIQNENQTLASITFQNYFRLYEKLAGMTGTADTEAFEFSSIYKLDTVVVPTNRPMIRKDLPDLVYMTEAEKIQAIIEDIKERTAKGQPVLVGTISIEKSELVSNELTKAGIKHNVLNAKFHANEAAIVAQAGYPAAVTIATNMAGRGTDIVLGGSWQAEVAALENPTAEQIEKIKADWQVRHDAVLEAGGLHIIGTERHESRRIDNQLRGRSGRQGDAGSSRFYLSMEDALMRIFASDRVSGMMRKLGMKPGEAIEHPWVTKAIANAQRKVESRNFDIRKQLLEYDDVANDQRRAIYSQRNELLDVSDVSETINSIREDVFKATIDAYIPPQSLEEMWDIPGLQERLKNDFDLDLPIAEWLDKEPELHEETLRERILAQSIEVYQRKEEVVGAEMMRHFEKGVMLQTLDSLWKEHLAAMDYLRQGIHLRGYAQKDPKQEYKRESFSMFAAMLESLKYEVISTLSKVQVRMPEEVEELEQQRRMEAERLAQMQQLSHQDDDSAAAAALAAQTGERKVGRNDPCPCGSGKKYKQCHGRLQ

[2] = biological target: T1, Ubiquitin-activating enzyme e1, putative (Leishmania donovani (strain BPK282A1)) (UniProt E9BSI1); test: Leishmania donovani Ubiquitin Activating Enzyme (LdE1); type: functional; conditions: 30 µM
T1 sequence (whole entry): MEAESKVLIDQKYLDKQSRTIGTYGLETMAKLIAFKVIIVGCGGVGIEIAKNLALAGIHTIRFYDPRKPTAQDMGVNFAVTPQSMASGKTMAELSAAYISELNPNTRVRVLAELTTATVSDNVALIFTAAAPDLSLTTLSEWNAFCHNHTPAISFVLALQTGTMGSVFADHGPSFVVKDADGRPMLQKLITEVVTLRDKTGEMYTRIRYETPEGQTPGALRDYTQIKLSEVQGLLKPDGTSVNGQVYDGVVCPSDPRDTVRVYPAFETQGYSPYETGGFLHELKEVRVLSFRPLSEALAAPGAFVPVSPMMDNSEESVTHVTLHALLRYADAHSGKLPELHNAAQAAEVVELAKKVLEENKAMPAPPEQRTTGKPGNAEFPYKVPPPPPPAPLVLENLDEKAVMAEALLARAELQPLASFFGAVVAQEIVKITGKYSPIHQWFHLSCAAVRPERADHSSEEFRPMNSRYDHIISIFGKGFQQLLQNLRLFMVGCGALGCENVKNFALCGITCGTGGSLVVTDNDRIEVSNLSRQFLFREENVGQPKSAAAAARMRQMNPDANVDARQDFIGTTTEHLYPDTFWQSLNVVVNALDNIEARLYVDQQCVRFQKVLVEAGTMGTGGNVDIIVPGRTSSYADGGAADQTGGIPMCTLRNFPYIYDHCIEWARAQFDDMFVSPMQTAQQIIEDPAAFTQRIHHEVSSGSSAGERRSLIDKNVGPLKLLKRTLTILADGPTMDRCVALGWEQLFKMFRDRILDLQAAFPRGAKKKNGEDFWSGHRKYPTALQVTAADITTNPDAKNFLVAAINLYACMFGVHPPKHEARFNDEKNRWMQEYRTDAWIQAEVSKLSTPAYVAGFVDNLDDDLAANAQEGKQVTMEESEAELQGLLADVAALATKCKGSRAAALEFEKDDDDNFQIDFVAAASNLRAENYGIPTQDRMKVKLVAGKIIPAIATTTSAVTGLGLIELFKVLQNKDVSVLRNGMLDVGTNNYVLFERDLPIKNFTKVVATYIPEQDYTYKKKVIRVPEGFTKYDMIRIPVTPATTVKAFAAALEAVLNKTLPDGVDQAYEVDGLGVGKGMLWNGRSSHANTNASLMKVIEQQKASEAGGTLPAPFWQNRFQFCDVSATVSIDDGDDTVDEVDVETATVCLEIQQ

[3] = biological target: AMP-activated protein kinase, AMPK (Homo sapiens) (UniProt P54646+O43741+P54619+Q9UGJ0+Q9Y478+Q13131+Q9UGI9); test: AMP-dependent Kinase enzyme assay. An in vitro enzyme assay that detects ADP turnover that is directly proportional to AMPK activity. This uses naive AMPK that is activated during the assay with MK-8722; type: functional; conditions: 30 µM
[4] = biological target: Sialic acid-binding Ig-like lectin 9 (Homo sapiens) (UniProt Q9Y336); test: Hs-Siglec9 ALPHAscreen SOP 20170721; conditions: 10 µM
Sialic acid-binding Ig-like lectin 9 (Homo sapiens), sequence (Q9Y336 whole entry): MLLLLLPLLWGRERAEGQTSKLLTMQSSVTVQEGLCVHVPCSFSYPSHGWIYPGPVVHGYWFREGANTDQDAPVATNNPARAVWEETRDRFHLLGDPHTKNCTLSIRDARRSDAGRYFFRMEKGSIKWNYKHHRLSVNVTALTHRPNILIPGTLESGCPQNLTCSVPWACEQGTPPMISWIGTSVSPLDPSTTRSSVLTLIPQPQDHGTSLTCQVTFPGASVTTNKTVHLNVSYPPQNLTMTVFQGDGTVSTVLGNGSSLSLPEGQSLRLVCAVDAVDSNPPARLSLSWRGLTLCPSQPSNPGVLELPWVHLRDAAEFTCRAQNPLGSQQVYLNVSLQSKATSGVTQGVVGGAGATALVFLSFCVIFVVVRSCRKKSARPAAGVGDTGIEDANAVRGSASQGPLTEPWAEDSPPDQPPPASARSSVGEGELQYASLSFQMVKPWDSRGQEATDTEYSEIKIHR

Trypanosoma cruzi = test: Trypanosoma cruzi phosphomannomutase and mannose-1-phosphate guanylyltransferase assay; type: functional; conditions: 10 µM
[5] = biological target: T2, Arginase-2, mitochondrial (Homo sapiens) (UniProt P78540); test: in vitro enzyme assay to detect the production of urea directly proportional to the activity of Arginase II; type: functional; conditions: 33.3 µM; also: in the data most compounds retested in dose-response had high values
T2 sequence (whole entry): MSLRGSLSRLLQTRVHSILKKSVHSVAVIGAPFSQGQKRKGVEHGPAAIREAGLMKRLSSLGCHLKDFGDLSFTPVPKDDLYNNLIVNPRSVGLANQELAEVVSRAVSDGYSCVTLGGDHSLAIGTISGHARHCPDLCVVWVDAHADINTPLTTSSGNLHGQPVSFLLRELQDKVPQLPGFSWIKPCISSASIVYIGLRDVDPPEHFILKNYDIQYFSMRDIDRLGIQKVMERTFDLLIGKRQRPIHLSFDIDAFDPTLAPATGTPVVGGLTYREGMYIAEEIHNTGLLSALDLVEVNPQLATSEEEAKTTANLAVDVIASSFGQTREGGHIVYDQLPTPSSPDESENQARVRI

[6] = biological target: T3, Proteasome subunit beta (Trypanosoma cruzi) (UniProt O96673); test: Trypanosoma cruzi proteasome chymotrypsin-like activity (TcProtChymo) assay.; also: in the data most compounds retested in dose-response had high values; type: functional; conditions: 9.37 µM
T3 sequence (whole entry): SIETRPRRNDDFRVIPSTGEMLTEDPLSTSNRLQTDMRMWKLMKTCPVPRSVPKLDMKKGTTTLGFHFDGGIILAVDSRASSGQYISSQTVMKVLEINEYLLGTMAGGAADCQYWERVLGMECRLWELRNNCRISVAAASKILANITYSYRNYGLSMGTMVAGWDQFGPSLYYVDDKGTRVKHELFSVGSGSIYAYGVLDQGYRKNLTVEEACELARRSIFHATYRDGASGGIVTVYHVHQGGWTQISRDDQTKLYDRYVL

Homo sapiens = species on record: Homo sapiens; test: To identify inhibition of the IFN signalling (Jak-Stat) pathway via expression of an eGFP reporter gene under the control of an IFN-stimulated response element (ISRE) containing MxA promoter.; type: functional; conditions: 30 µM
[7] = biological target: T4, Tyrosyl-tRNA synthetase, putative (Trypanosoma cruzi (strain CL Brener)) (UniProt Q4DSP6); test: Trypanosoma cruzi tyrosyl tRNA synthetase (TcYRS) _High Tyrosine SOP; type: functional; conditions: 30 µM; also: in the data most compounds retested in dose-response had high values
T4 sequence (whole entry): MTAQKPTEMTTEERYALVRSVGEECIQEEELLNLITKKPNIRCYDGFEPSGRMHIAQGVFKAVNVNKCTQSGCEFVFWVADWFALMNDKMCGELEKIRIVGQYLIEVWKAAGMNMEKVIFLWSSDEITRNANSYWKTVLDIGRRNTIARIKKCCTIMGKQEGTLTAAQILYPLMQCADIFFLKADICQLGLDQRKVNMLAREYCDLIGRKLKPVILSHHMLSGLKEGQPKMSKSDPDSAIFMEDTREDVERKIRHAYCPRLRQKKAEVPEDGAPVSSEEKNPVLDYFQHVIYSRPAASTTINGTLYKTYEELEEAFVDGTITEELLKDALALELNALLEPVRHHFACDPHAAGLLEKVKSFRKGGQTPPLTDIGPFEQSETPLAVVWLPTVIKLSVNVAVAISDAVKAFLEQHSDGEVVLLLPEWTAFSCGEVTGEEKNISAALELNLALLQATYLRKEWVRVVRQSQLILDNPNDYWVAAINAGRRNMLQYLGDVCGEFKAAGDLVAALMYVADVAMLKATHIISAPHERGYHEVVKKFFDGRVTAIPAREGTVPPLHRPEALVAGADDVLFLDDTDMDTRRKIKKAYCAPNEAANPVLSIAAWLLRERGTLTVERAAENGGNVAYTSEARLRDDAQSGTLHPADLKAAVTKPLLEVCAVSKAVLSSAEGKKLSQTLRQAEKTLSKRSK

[8] = biological target: T4, Tyrosyl-tRNA synthetase, putative (Trypanosoma cruzi (strain CL Brener)); test: Trypanosoma cruzi tyrosyl tRNA synthetase (TcYRS) SOP; type: functional; conditions: 30 µM
[9] = biological target: Chromo domain-containing protein 1 (Saccharomyces cerevisiae (strain ATCC 204508 / S288c) (Baker's yeast)) (UniProt P32657); test: ScCHD-1 Enzyme Inhibition Assay; type: functional; conditions: 30 µM; also: in the data most compounds retested in dose-response had high values
Chromo domain-containing protein 1 (Saccharomyces cerevisiae (strain ATCC 204508 / S288c) (Baker's yeast)), sequence (P32657 whole entry, the tested form may be a part): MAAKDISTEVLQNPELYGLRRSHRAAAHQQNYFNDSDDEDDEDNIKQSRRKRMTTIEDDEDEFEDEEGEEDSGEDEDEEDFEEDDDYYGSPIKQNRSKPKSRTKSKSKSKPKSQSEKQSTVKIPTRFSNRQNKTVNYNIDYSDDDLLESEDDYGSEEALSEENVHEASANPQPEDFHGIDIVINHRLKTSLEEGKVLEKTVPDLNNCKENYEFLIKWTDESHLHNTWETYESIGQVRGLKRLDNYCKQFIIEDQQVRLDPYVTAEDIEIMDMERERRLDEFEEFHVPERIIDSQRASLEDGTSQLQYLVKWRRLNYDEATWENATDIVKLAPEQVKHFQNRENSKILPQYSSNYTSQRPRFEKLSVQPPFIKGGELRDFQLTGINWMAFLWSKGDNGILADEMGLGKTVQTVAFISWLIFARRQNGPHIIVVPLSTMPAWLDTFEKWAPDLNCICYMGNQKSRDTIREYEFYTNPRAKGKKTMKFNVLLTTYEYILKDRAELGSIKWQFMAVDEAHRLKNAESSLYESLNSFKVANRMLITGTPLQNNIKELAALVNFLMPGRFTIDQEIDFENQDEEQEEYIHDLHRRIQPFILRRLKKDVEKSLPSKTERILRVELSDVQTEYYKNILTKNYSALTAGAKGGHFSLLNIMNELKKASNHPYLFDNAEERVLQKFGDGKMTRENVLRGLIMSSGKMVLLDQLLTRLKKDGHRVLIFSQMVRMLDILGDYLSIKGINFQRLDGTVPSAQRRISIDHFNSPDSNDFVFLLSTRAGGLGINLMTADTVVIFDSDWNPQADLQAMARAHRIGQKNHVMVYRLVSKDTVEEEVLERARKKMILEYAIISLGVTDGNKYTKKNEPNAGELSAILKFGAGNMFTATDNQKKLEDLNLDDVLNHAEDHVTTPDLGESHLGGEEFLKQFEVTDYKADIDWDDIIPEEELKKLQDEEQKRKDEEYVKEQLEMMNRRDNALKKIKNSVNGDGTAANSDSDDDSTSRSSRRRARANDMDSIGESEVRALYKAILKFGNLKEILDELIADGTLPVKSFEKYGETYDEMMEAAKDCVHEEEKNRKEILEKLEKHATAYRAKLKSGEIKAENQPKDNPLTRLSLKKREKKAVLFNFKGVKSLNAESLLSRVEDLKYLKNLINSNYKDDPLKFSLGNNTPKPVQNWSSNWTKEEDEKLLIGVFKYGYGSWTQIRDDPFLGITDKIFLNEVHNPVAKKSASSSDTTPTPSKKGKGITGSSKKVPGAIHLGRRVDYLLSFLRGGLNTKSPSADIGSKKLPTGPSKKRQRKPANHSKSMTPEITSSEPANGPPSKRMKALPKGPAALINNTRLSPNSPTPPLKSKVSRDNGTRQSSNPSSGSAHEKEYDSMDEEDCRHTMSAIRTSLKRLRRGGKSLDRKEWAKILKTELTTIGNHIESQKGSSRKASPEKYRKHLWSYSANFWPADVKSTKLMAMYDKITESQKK

Compound | Percent Effect [1] [%] | Percent Effect [2] [%] | Percent Effect [3] [%] | Percent Effect [4] [%] | Percent Effect (Trypanosoma cruzi) [%] | Percent Effect [5] [%] | Percent Effect [6] [%] | Percent Effect (Homo sapiens) [%] | Percent Effect [7] [%] | Percent Effect [8] [%] | Percent Effect [9] [%]
CCN(C)S(=O)(=O)N(CC)Cc1ccc2c(c1)OCO2 | -5.09 | 15.6 | 0.454 | 4.35 | -4.49 | 1.42 | 8.11 | 11.3 | 4.85 | 19.5 | -8.91
O=C(CCN1C(=O)CCC1=O)Nc1cnn(-c2ccccc2Cl)c1 | -6.27 | 10.8 | 6.39 | 1.29 | -7.52 | -0.185 | 5.92 | 20.3 | 4.95 | 6.1 | 4.56
O=C(c1cccc(N2CCCC2=O)c1)N1CCCC(n2cncn2)C1 (stereo not given) | -5.98 | 13.5 | -31.2 | 2.17 | -1.6 | -1.6 | -0.18 | 7.08 | 8.37 | 13.6 | -5.4
O=C(NCCNc1ncccn1)C1CCN(CC(F)(F)F)CC1 | -4.28 | 18.9 | 5.29 | 1.52 | -6.51 | 0.802 | 18.9 | 20.5 | 7.39 | 11.1 | -4.74
CC(C)CN1CCCn2nc(CNC(=O)c3cccnc3O)cc2C1 | -5.79 | 21.3 | -6.62 | 22.5 | 6.52 | 5.73 | 13.2 | 13.9 | 6.01 | 18.5 | -7.12
CN(C)C(C)(C)CNC(=O)C(C)(C)c1ccccc1F | -0.22 | 9.72 | -4.87 | 4.5 | -4.18 | -0.442 | 13.2 | 17.2 | 4.21 | -2.56 | 105
CN(C)C(CNC(=O)c1cccc(-n2cnnn2)c1)c1ccccc1Cl (stereo not given) | -1.38 | 2.74 | 2.54 | -4.62 | -7.64 | 3.64 | 10.8 | 10.5 | 3.23 | 10 | -3.4
CC(C)OCCC(=O)N(C)CCCc1cc(-c2ccccc2)no1 | 2.05 | 18.9 | 5.99 | -0.12 | -8.08 | -1.66 | 13.3 | 22 | -1.98 | 3.66 | -5.36
Cc1noc(CN2CCOC(CN(C)C)C2)n1 (stereo not given) | -2.18 | 24.3 | 0.532 | -4.95 | 5.11 | 2.77 | 11.3 | 22.3 | 5.94 | 18.3 | -7.83
CC(C)Cc1cc(C(=O)NCc2nnc[nH]2)[nH]n1 | -3.85 | 7.89 | 11.2 | 7.63 | -3.02 | -4.73 | 13.1 | -0.467 | 1.06 | -2.6 | -1.14
CCOc1ccc(CC(CNC(=O)c2ccoc2)C(N)=O)cc1 (stereo not given) | -5.97 | 13 | -355 | -18.6 | 8.13 | -3.16 | 16.7 | 7.68 | 7.62 | 21.2 | -16.2
COc1nc(C)cc(C)c1CNC(=O)N(C)Cc1cnn(C)c1 | -2.85 | 10.8 | -7.89 | 7.05 | 2.32 | -2.4 | 6.28 | 4.87 | 3.96 | 15.8 | -6.86
O=C1CCCCN1Cc1cccc(NC(=O)N2CCSCC2)c1 | -4.11 | 9.72 | -6.98 | 26 | 2.43 | 8.83 | 12.1 | 8.32 | 6.32 | 12.8 | -6.96
Cc1cnn(CC2CCCCN2C(=O)c2cc(C(N)=O)cs2)c1 (stereo not given) | -8.81 | 1.27 | 1.77 | -2.33 | 0.308 | -2.37 | 8.4 | 17.1 | -1.04 | -5.06 | -0.902
COC(=O)C(NC(=O)COC1CCCC1)c1cc(F)ccc1F (stereo not given) | -6.55 | 7.79 | -4.98 | 20.1 | 5.06 | -7.83 | 2.7 | -0.885 | 4.85 | 21.9 | -9.9
CC(C)C(=O)N1CCCC(c2cc(C(F)F)n3ncnc3n2)C1 (stereo not given) | -6.98 | 4.05 | 6.16 | -5.54 | -4.94 | -6.73 | 4.21 | 18 | -3.23 | 1.3 | -0.33
Cc1cnccc1CN1CC[C@@](C)(O)[C@H](Oc2ccccc2)C1 | -3.92 | 9.46 | 0.664 | -0.228 | 7.51 | -4.41 | 12.9 | -16.3 | 3.23 | 9.09 | -13.2
CN(C)CC1CN(c2ccc(C#N)cn2)CCO1 (stereo not given) | -4.87 | -5.26 | -3.08 | 5.48 | 3.27 | -4.32 | -5.16 | -1.95 | 2.46 | 3.7 | -8.21
COc1cc(CN(C)C(=O)Nc2cc(C)on2)ccc1SC | -9.88 | 5.41 | -3.24 | 0.0571 | -2.73 | -24.2 | 21.6 | 6.33 | 9.9 | 1.22 | -2.37
N#Cc1ncn(CCC(=O)Nc2ccc(Cl)cc2F)n1 | 1.65 | 8.22 | -0.288 | 4.01 | 1.39 | -1.6 | 18.4 | 30.7 | 11.5 | 21 | -1.18
